The supplement of paper PMC11018630
Where a name gives a salt, the structure may show the parent alone. ± gives the standard deviation of the averaged measurements. Over roughly 1,100 compounds, “day of extracellular matrix detachment from plate” has its median near 16; the lowest 2% begin near 10. Only a selection was taken, and the lowest values are over-represented in it overall.

Tested on: RDEB dermal fibroblasts EB71
Assay: day of extracellular matrix detachment from plate (days); higher = delayed detachment (less fibrotic matrix)
Conditions: compound concentration: 10 uM

SMILES	day of extracellular matrix detachment from plate
O=C(O)CCC(=O)c1ccc(-c2ccccc2)cc1 [Fenbufen]	13
Nc1nc(=O)n([C@@H]2CS[C@H](CO)O2)cc1F [Emtricitabine]	19.3 ± 6.3
O=c1ccn([C@@H]2O[C@H](CO)[C@@H](O)[C@H]2O)c(=O)[nH]1 [Uridine]	12
COc1ccc(C[C@@H]2c3cc(OC)c(OC)cc3CC[N@+]2(C)CCC(=O)OCCCCCOC(=O)CC[N@@+]2(C)CCc3cc(OC)c(OC)cc3[C@H]2Cc2ccc(OC)c(OC)c2)cc1OC [Cisatracurium Besylate]	10 ± 1.7
COc1ccc(CC2c3cc(OC)c(OC)cc3CC[N+]2(C)CCC(=O)OCCCCCOC(=O)CC[N+]2(C)CCc3cc(OC)c(OC)cc3C2Cc2ccc(OC)c(OC)c2)cc1OC (stereo not given) [Atracurium Besylate]	15.7 ± 6.3
CCC(=O)O[C@@H](O[P@](=O)(CCCCc1ccccc1)CC(=O)N1C[C@H](C2CCCCC2)C[C@H]1C(=O)O)C(C)C [Fosinopril Sodium]	19
OC(Cn1cncn1)(Cn1cncn1)c1ccc(F)cc1F [Fluconazole]	12.7 ± 2.9
Nc1ccc(C(=O)NCC(=O)O)cc1 [Sodium 4-aminohippurate Hydrate]	13
Cn1c(=O)c2c(ncn2CC2OCCO2)n(C)c1=O [Doxofylline]	13
CN(C)CCC[C@@]1(c2ccc(F)cc2)OCc2cc(C#N)ccc21 [Escitalopram Oxalate]	13
OC[C@@H](O)[C@@H](O)[C@H](O)[C@@H](O)CO [Sorbitol]	16
OC[C@@H](O)[C@@H](O)[C@H](O)[C@H](O)CO [D-Mannitol]	13.7 ± 8.1
O=C[C@H](O)[C@@H](O)[C@H](O)CO [Xylose]	10 ± 1.7
COc1cc2ncnc(Nc3ccc(F)c(Cl)c3)c2cc1OCCCN1CCOCC1 [Gefitinib (ZD1839)]	29.4 ± 6
N#C[C@@H]1C[C@@H]2C[C@@H]2N1C(=O)[C@@H](N)C12CC3CC(CC(O)(C3)C1)C2 [Saxagliptin hydrate]	16.3 ± 1.1
CCCc1nc(C)c2c(=O)nc(-c3cc(S(=O)(=O)N4CCN(CC)CC4)ccc3OCC)[nH]n12 [Vardenafil HCl Trihydrate]	16
COC(=O)C1=C(C)NC(C)=C(C(=O)OCCN2CCN(C(c3ccccc3)c3ccccc3)CC2)C1c1cccc([N+](=O)[O-])c1 (stereo not given) [Manidipine]	20.3 ± 2.3
COC(=O)C1=C(C)NC(C)=C(C(=O)OCCN2CCN(C(c3ccccc3)c3ccccc3)CC2)C1c1cccc([N+](=O)[O-])c1 (stereo not given) [Manidipine 2HCl]	18.3 ± 4
O=C(c1cc(Cc2n[nH]c(=O)c3ccccc23)ccc1F)N1CCN(C(=O)C2CC2)CC1	27.8 ± 5.5
CC1(C)S[C@@H]2[C@H](NC(=O)C(C(=O)O)c3ccccc3)C(=O)N2[C@H]1C(=O)O (stereo not given in full) [Carbenicillin disodium]	18
CSc1nc2cc(Cl)c(Oc3cccc(Cl)c3Cl)cc2[nH]1 [Triclabendazole]	13
CN(C)/N=N/c1[nH]cnc1C(N)=O [Dacarbazine]	11
CCC[C@H](N[C@@H](C)C(=O)N1[C@H](C(=O)O)C[C@@H]2CCCC[C@@H]21)C(=O)OCC [Perindopril Erbumine]	21 ± 1.7

SMILES	day of extracellular matrix detachment from plate
OC(CCN1CCCC1)(c1ccccc1)C1CCCCC1 (stereo not given) [Procyclidine HCl]	16 ± 1.7
CC1(C)S[C@@H]2[C@H](NC(=O)Cc3ccccc3)C(=O)N2[C@H]1C(=O)O [Penicillin G Sodium]	13
C[C@]1(Cn2ccnn2)[C@H](C(=O)O)N2C(=O)C[C@H]2S1(=O)=O [Tazobactam]	20 ± 1.7
CC1(C)[C@H](C(=O)O)N2C(=O)C[C@H]2S1(=O)=O [Sulbactam]	10 ± 1.7
CC1(C)[C@H](C(=O)O)N2C(=O)C[C@H]2S1(=O)=O [Sulbactam sodium]	11 ± 1.7
CC(C)(Oc1ccc(Cl)cc1)C(=O)O [Clofibric Acid]	13
CC(=O)O[C@]1(C(C)=O)CC[C@H]2[C@@H]3C[C@H](C)C4=CC(=O)C=C[C@]4(C)[C@@]3(F)[C@@H](O)C[C@@]21C [Fluorometholone Acetate]	27.2 ± 3.5
N#CC(c1ccc(Cl)cc1)c1c(Cl)cc(-n2ncc(=O)[nH]c2=O)cc1Cl (stereo not given) [Diclazuril]	15.7 ± 6.3
O=C(O)CCc1nc2ccccc2[nH]1 [Procodazole]	13
N#C/C(=C1/SC[C@@H](c2ccc(Cl)cc2Cl)S1)n1ccnc1 [Luliconazole]	13
C[N+]1(C)CCC(OC(=O)C(O)(c2ccccc2)C2CCCC2)C1 (stereo not given) [Glycopyrrolate]	20.3 ± 2.9
CCN(CC)CCOCCOC(=O)C(CC)(CC)c1ccccc1 [Oxeladin Citrate]	13
CN1C2=CC(=O)/C(=N\NC(N)=O)C=C2CC1S(=O)(=O)O (stereo not given) [Carbazochrome sodium sulfonate (AC-17)]	16.7 ± 2.3
C/C(O)=C(\C#N)C(=O)Nc1ccc(C(F)(F)F)cc1 [Teriflunomide]	13
C[C@@](Cc1ccc(O)c(O)c1)(NN)C(=O)O [Carbidopa]	15.7 ± 6.3
NCCc1ccc(O)c(O)c1 [Dopamine HCl]	15.7 ± 6.3
C[C@](N)(Cc1ccc(O)c(O)c1)C(=O)O [Methyldopa]	10.3 ± 1.1
CO/N=C(\C(=O)N[C@@H]1C(=O)N2C(C(=O)O)=C(COC(N)=O)CS[C@H]12)c1ccco1 [Cefuroxime sodium]	17
NCCCCC(NC(=O)C1CCCN1C(=O)C1CSSCC(N)C(=O)NC(Cc2ccc(O)cc2)C(=O)NC(Cc2ccccc2)C(=O)NC(CCC(N)=O)C(=O)NC(CC(N)=O)C(=O)N1)C(=O)NCC(N)=O (stereo not given) [Lypressin Acetate]	23 ± 1.7
COc1cc(Nc2ncc3c(n2)-c2ccc(Cl)cc2C(c2c(F)cccc2OC)=NC3)ccc1C(=O)O [Alisertib (MLN8237)]	25
CC[C@H](NC(=O)[C@H](C)NC)C(=O)N1C[C@@H](O)C[C@H]1Cc1c(-c2[nH]c3cc(F)ccc3c2C[C@@H]2C[C@H](O)CN2C(=O)[C@H](CC)NC(=O)[C@H](C)NC)[nH]c2cc(F)ccc12 [Birinapant]	19 ± 6.9
CC(=O)O[C@]1(C(C)=O)CC[C@H]2[C@@H]3C[C@H](C)C4=CC(=O)CC[C@]4(C)[C@H]3CC[C@@]21C [Medroxyprogesterone acetate]	19.3 ± 6.3
